The values that follow come from PubChem BioAssay AID590 (National Center for Advancing Translational Sciences (NCATS), 2007).

Values joined by “and” are separate entries in the source; they are usually repeats but may differ in a detail not shown here. Equal entries are not always repeated. The whole screen tested about 59,000 compounds, of which about 6,500 (11%) were called active. Inconclusive results (about 15%) are left out. No stated cut-off is given here; in the data, active means max dye-equivalent concentration above about 10 nM; inconclusive means mostly about 1.1 nM to 9.6 nM; inactive means weaker than that. The full list was thinned out, with actives kept by preference.

The experiment can be described thus: qHTS Assay for Spectroscopic Profiling in A350 Spectral Region. The settings on record: Compound autofluorescence, 340/450 nm, Alexa 350 dye-equivalents; stronger effect = higher value. A general note: In qHTS, concentration-response curves come from the screen itself.
Regarding `CCCc1[nH]nc2c1C(c1c(C)nn(-c3ccccc3)c1Cl)C(C#N)=C(N)O2` (stereo not given), the max dye-equivalent concentration entry is “inactive”.

`COc1ccc(N(C(=O)c2cccnc2)S(=O)(=O)c2ccc3c(c2)n(C)c(=O)n3C)cc1`: the max dye-equivalent concentration entry was “inactive”.

`CCN1C(=O)C(C(=O)NC(C)c2ccccc2)C2CC1(C)Oc1ccccc12` (stereo not given): the max dye-equivalent concentration entry was “inactive”.

`CCOC(=O)c1[nH]c2ccccc2c1N=C(C)N(CC)CC`: the max dye-equivalent concentration result is “inactive”.

For `CCCCC(=O)Nc1cc(C)c2c(=O)oc3ccccc3c2n1`, the max dye-equivalent concentration entry is “inactive”.

Consider `COc1ccccc1CN1CC2(CCN(S(=O)(=O)c3ccccc3)CC2)C1`, for which the max dye-equivalent concentration entry is “inactive”.

As for `Cc1ccc(C)n1C(Cc1ccccc1)C(=O)O` (stereo not given), the max dye-equivalent concentration was 1.3e-08 M (active).

Take `Cc1cc(C)c2c(c1)c(C)cc1nnc(SCC(=O)NCc3ccco3)n12`: the max dye-equivalent concentration entry was “inactive”.

For `CN(C)C(=O)c1ccc(-c2cncnc2NC2CCNCC2)cc1`, the max dye-equivalent concentration entry was “inactive”.

With `CO[C@@H]1/C=C\O[C@]2(C)Oc3c(C)c(O)c4c(O)c(c(CN(C)C)c(O)c4c3C2=O)NC(=O)/C(C)=C\C=C[C@@H](C)[C@@H](O)[C@H](C)[C@@H](O)[C@H](C)[C@H](OC(C)=O)[C@@H]1C`, the max dye-equivalent concentration entry was “inactive”.

Regarding `O=C(CC1NCCNC1=O)Nc1ccc(Oc2ccccc2)cc1` (stereo not given), the max dye-equivalent concentration result is “inactive”.

Regarding `CCN(CC)C(=O)C1CCC(C)(C(=O)O)C1(C)C` (stereo not given), the max dye-equivalent concentration result was “inactive”.

Turning to `CCC(c1nnnn1Cc1ccco1)N(CCc1ccccc1)Cc1cc2ccc(OC)cc2[nH]c1=O` (stereo not given), the max dye-equivalent concentration entry is “inactive”.

Take `O=C(COC(=O)CCC(=O)c1cccs1)NCc1ccco1`: the max dye-equivalent concentration result is “inactive”.

Take `COc1cc2c(cc1OC)C(c1ccncc1)CC(=O)N2` (stereo not given): the max dye-equivalent concentration result is “inactive”.

In the case of `Cc1ccc(C(=O)OCC(=O)NCc2ccc3c(c2)OCO3)s1`, the max dye-equivalent concentration entry was “inactive”.

Turning to `COC(=O)c1c(NC(=O)CSc2nncs2)sc2c1CCCCC2`, the max dye-equivalent concentration result was “inactive”.

Turning to `O=C(c1ccco1)N1CCC[C@@]2(CCN(c3ccccc3)C2)C1`, the max dye-equivalent concentration result was “inactive”.

`CCOC(=O)CC1C(=O)NCCN1C(=O)COc1ccc(Br)cc1C` (stereo not given): the max dye-equivalent concentration entry was “inactive”.

Regarding `CCN(CC)S(=O)(=O)c1cccc(C(=O)Nc2cc(C)nn2-c2nc(C)cc(C)n2)c1`, the max dye-equivalent concentration result was “inactive”.

Regarding `O=C(c1cccc(F)c1)N1CCC2(CC1)CCN(c1ccccc1)CC2`, the max dye-equivalent concentration result is “inactive”.

In the case of `Cc1cccc(-n2ncc3c(N4CCc5ccccc54)ncnc32)c1`, the max dye-equivalent concentration is 1.5e-08 M (active).

Regarding `COc1ccc(-n2ncc3c(N4CCCc5ccccc54)ncnc32)cc1`, the max dye-equivalent concentration is 2.5e-08 M (active).

For the compound `CCSc1nc2c(c(=O)[nH]1)C(c1cccnc1)C(C(=O)OC(C)C)=C(C)N2` (stereo not given), the max dye-equivalent concentration is 1.2e-08 M (active).

For `O=C1c2ccccc2C(=O)C1c1ccccc1`, the max dye-equivalent concentration entry was “inactive”.

In the case of `O=C(c1ccc([N+](=O)[O-])cc1)[C@@H](Br)[C@@H](Br)c1ccnc2ccccc12`, the max dye-equivalent concentration result is “inactive”.

As to `COc1c(C)c2c(c(O)c1C/C=C(\C)CCC(=O)O)C(=O)OC2`, the max dye-equivalent concentration was 6e-08 M (active) and 1.6e-08 M (active).

Turning to `CCOC(=O)c1sc(=S)n(-c2cccc(OC)c2)c1N`, the max dye-equivalent concentration result is “inactive”.

As to `CCOC(=O)c1c(C)[nH]c(C(=O)NCc2ccccc2OC)c1C`, the max dye-equivalent concentration result was “inactive”.

For `CC(C(=O)Nc1ccccc1-c1ccccc1)N1CCOCC1` (stereo not given), the max dye-equivalent concentration result was “inactive”.

In the case of `CN(C(=O)C1CCOC1)c1nnc(-c2cccnc2)s1` (stereo not given), the max dye-equivalent concentration entry is “inactive”.

On to `COc1ccc2oc(=O)c(C(=O)N3CCCc4ccccc43)cc2c1`, for which the max dye-equivalent concentration result is “inactive”.

For the compound `CCOC(=O)C1CCCCN1Cc1ccc(OC)c(OC)c1OC` (stereo not given), the max dye-equivalent concentration result is “inactive”.

Take `CC(Sc1nncs1)C(=O)NCc1ccc2c(c1)OCO2` (stereo not given): the max dye-equivalent concentration result was “inactive”.

Regarding `CCN(Cc1ccncc1)C(=O)[C@@H](CO)c1ccccc1`, the max dye-equivalent concentration entry is “inactive”.

Take `CC(C(=O)N1CCOCC1)N1c2cccc3cccc(c23)S1(=O)=O` (stereo not given): the max dye-equivalent concentration was 8e-08 M (active).

Turning to `O=C(c1c(Cl)nc2sccn12)N1CCCc2ccccc21`, the max dye-equivalent concentration entry is “inactive”.

Consider `CCc1c(C)nc2ncnn2c1N1CCC(C(=O)NCc2ccc3c(c2)OCO3)CC1`, for which the max dye-equivalent concentration result was “inactive”.

For `Cc1ccc2c(c1)sc1ncc(NC(=O)c3ccccc3)c(=O)n12`, the max dye-equivalent concentration was 6.5e-08 M (active).

Take `O=C(Cn1nnc(-c2ccc3c(c2)OCO3)n1)NCc1ccco1`: the max dye-equivalent concentration result was “inactive”.
